Where “and” joins values, the source holds several entries; their conditions need not be identical. Equal entries are not always repeated. Out of some 310,000 compounds screened, about 1,000 (0.32%) were called active. The list is a sample of the results. Entries with a potency or affinity are not part of this list. Values without a mark were called inactive. The rule behind the calls is not given here.
Assay: Inhibition of PhoP regulon, Salmonella typhi GFP reporter cells, confirmation, 4 h (AID 1850);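 note: 0% = induced wells with vehicle and 100% = uninduced wells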
Details: Salmonella Typhi PhoP-promoter GFP reporter, fluorescence, at 50 µM, stronger effect = higher value

| Structure (SMILES) | inhibition |
| --- | --- |
| COc1ccc2[nH]cc(C(=O)CCl)c2c1 | 30.9% |
| COc1ccc2c(C(=O)CN3CCN(CCO)CC3)c[nH]c2c1 | -2.19% |
| CCc1nc(SCC#N)c(C#N)cc1C | -1.52% |
| CC(Cc1cccc(C(F)(F)F)c1)NCCOC(=O)c1ccccc1 (stereo unspecified) | 12.2% and -11.7% |
| COc1ccccc1CCNCc1cccc(C(F)(F)F)c1 | 2.37% |
| CNC[C@@H](C)NC[C@@H](Cc1ccccc1)NCCc1ccccc1 | 19.6% |
| CC(CCc1ccccc1)NCc1cccc2ccccc12 (stereo unspecified) | -6.36% |
| CCC[C@H](CN[C@@H](CNC)[C@H](C)O)NCCc1ccc(OC)cc1 | -14.6% |
| CCC[C@@H](CN[C@@H](CNC)[C@H](C)CC)NCC1CCC(C(C)(C)C)CC1 (stereo partly specified) | 11.1% |
| Cc1cc(C)n2c(Nc3ccc4c(c3)OCCO4)c(-c3ccccc3)nc2n1 | -10.2% |
| CCCCN1C(=O)C2NN=C(C(=O)OCC)C2C1=O (stereo unspecified) | 8.14% |
| Cc1ccc(-n2nc3c(c2NC(=O)c2ccc4c(c2)OCO4)CS(=O)(=O)C3)cc1C | -5.55% |
| COc1ccccc1N1C(=O)c2ccccc2NC1c1cc(OC)c(OC)c(OC)c1 (stereo unspecified) | 2.7% |
| CCc1ccccc1NC(=O)C1CCN(C(=O)c2ccc([N+](=O)[O-])cc2)CC1 | -0.4% |
| O=C(NCc1ccc(OC(F)(F)F)cc1)C1CC2Cn3c(nc4ccccc43)C2N1Cc1ccccc1 (stereo unspecified) | 2.43% |
| N#Cc1c(-c2ccccc2)cc(-c2ccc(O)cc2)nc1N | -7.46% |
| O=C(COC(=O)c1ccccc1[N+](=O)[O-])NC(=O)c1ccccc1 | -0.26% |
| CCNC(=O)Cn1c(=O)c(=O)n(Cc2ccccc2)c2ccc(Cl)cc21 | -13.1% |
| Cc1ccc(CC2CC(=O)N(c3ccc(C)cc3)C2=O)cc1 (stereo unspecified) | 7.02% |
| CCn1c2ccccc2c2cc(NC(=O)CSc3nnc(-c4ccccc4OC)n3N)ccc21 | -0.4% |
| N=c1c2c(-c3ccccc3)c(-c3ccccc3)n(Cc3ccco3)c2ncn1CCCO | 12.1% |
| N=c1c2c(-c3ccccc3)c(-c3ccccc3)n(Cc3ccccc3)c2ncn1CCCn1ccnc1 | -3.96% |
| CCOC(=O)C1=C(CS(=O)(=O)c2ccccc2)NC(=O)NC1c1ccc(OC)c(OC)c1 (stereo unspecified) | -2.15% |
| Cn1c2c(c(=O)n(C)c1=O)CN(Cc1ccc(F)cc1)CN2 | 7.57% |

| Structure (SMILES) | inhibition |
| --- | --- |
| c1ccc2[nH]c(-c3ccncc3)nc2c1 | 5.01% |
| Fc1ccc(-c2nc3ccccc3[nH]2)cc1 | -1.08% |
| C[N+](C)(C)CCCCCC[N+](C)(C)C | -25.1% |
| C[N+](C)(C)CCCCCCCCCC[N+](C)(C)C | 8.92% |
| C#CC[N+](C)(C)CCCCCCCCCC | 2.68% |
| CCCCCC[N+](C)(C)CCSSCC[N+](C)(C)CCCCCC | 5.58% |
| CC1CC(=O)Nc2ccccc2N1C(=O)Nc1ccc(F)cc1 (stereo unspecified) | -0.31% |
| Cc1ccc(-c2ccc(C(=O)O)o2)cc1Cl | 6.76% |
| CCOC(=O)C(=CNc1cc(C)ccc1C)C(=O)OCC | -9.72% |
| CCOC(=O)Cc1csc(NC(=O)c2cnc3scc(C)n3c2=O)n1 | -13.9% |
| O=C(O)c1cc(S(=O)(=O)N2CCN(C(c3ccccc3)c3ccccc3)CC2)ccc1Cl | -2.19% |
| CN1CCN(CCOc2cccc(Cl)c2)CC1 | 4.36% |
| CN1CCN(C(c2ccccc2)c2ccc(Cl)cc2)CC1 (stereo unspecified) | -4.81% |
| CN1CCN(C(c2ccccc2)c2ccccc2)CC1 | -1.19% |
| Cc1cc(C)cc(C(=O)NCC(=O)OC(C)C(=O)N(C)c2ccccc2)c1 (stereo unspecified) | -2.85% |
| Cc1nc2sc3c(c2c(=O)[nH]1)CCCCC3 | -10.5% |
| Cc1ccccc1-n1ccnc1SCC(=O)NCc1ccco1 | 1.18% |
| O=C(c1ccc(Cl)c(NC2=NC3CS(=O)(=O)CC3S2)c1)N1CCN(c2ccccc2)CC1 (stereo unspecified) | -0.27% |
| Cc1ccc(OCCn2cc(C#N)c3ccccc32)cc1 | -3.38% |
| COc1ccc(F)cc1S(=O)(=O)NC1CC(C)(C)NC(C)(C)C1 | -0.42% |
| CCOc1cccc2sc(=NC(=O)CCS(=O)(=O)c3ccc(F)cc3)n(C)c12 | -5.1% |
| O=C(C1CCCN(S(=O)(=O)c2cccc3nonc23)C1)N1CCN(c2cccc(Cl)c2)CC1 (stereo unspecified) | 2.17% |
| CCCNC(=O)C1CC(=O)N(c2ccc(OCC)cc2)C1 (stereo unspecified) | -4.98% |
| CSc1nc(NCc2ccco2)c2ccccc2n1 | 3.85% |

| Structure (SMILES) | inhibition |
| --- | --- |
| COc1ccc(OC)c(Nc2nc(NCc3ccco3)c3ccccc3n2)c1 | -4.32% |
| Cc1cccc(Nc2nc(N)c([N+](=O)[O-])c(NCc3ccco3)n2)c1 | -6.31% |
| Fc1ccccc1-c1nc(NCc2ccco2)c2ccccc2n1 | -5.43% |
| COc1cccc(-c2nc(NCc3ccco3)c3ccccc3n2)c1O | -5.74% |
| Cc1cccc(Nc2nc(NCc3ccco3)nc(N)c2[N+](=O)[O-])c1 | -3.95% |
| Cc1ccccc1Nc1nc(NCc2ccco2)c2ccccc2n1 | -14.1% |
| Oc1ccccc1Nc1nc(NCc2ccccc2)c2ccccc2n1 | 2.95% |
| COc1ccccc1-c1c(C)nn2c(N3CCC4(CC3)OCCO4)cc(C)nc12 | -2.41% |
| O=C(COC(=O)C1CC(=O)N(c2nc(-c3ccccc3)cs2)C1)c1ccccc1 (stereo unspecified) | -9.24% |
| CC(=O)NC(Cc1ccc(N(CCCl)CCCl)cc1)C(=O)NCC(=O)NCC(=O)O (stereo unspecified) | 6.1% |
| Cc1nn(CCCC(=O)NCCCN2CCN(C)CC2)c(=O)c2c1sc1ccccc12 | 11.5% |
| Cc1ccc(S(=O)(=O)NCCC(=O)OCc2ccc([N+](=O)[O-])cc2)cc1C | -4.36% |
| COC(=O)c1cc2oc(C)cc2n1CC(=O)N1CCCc2ccccc21 | -6.03% |
| O=C(Nc1ccn(Cc2c(F)c(F)c(F)c(F)c2F)n1)c1cccc(Cn2cc([N+](=O)[O-])cn2)c1 | -7.4% |
| CCc1cccc(C)c1NC(=O)c1cccnc1 | -4.39% |
| O=C1C(Cl)=C(NCCN2CCCCC2)C(=O)c2ccccc21 | -2.93% |
| Cc1ccc(Nc2nc(NCc3ccco3)c3ccccc3n2)cc1 | 5.88% |
| Nc1nc(Nc2ccccc2)nc(NCc2ccco2)c1[N+](=O)[O-] | 3.06% |
| O=C(OCC(=O)N(Cc1ccccc1)Cc1ccccc1)c1ccccc1NCCO | -4.63% |
| CSc1nc2c(c(=O)[nH]1)C(c1ccc(C(F)(F)F)cc1)CC(=O)N2 (stereo unspecified) | 6.77% |
| CNc1oc(-c2cccs2)nc1S(=O)(=O)c1ccccc1 | -10% |
| COc1ccc(C(OCC(O)CN(C)C2CCCCC2)c2ccc(OC)cc2)cc1 (stereo unspecified) | -25.4% |
| Cc1ccc(NC(C)C(=O)N/N=C/c2ccc([N+](=O)[O-])s2)cc1 (stereo unspecified) | -1.13% |
| O=C(N/N=C/c1ccc([N+](=O)[O-])s1)c1ccccc1 | 6.9% |

| Structure (SMILES) | inhibition |
| --- | --- |
| O=C(N/N=C/c1ccc(Cl)s1)C(O)c1ccccc1 (stereo unspecified) | -6.88% |
| O=C(N/N=C/c1ccc(Br)s1)c1ccccc1[N+](=O)[O-] | -8.63% |
| O=C(N/N=C/c1ccc([N+](=O)[O-])s1)c1cccc(Br)c1 | -0.18% |
| Cc1ccc(/C=N/NC(=O)C(O)c2ccccc2)o1 (stereo unspecified) | 1.91% |
| Cc1cc(C(=O)N/N=C/c2ccc([N+](=O)[O-])s2)c2ccccc2n1 | 4.3% |
| O=C(N/N=C/c1ccc(-c2ccc([N+](=O)[O-])cc2)o1)C(O)c1ccccc1 (stereo unspecified) | -3.63% |
| O=C(c1cc2ccccc2cc1O)N1CCN(c2ccc([N+](=O)[O-])cc2)CC1 | 6.8% |
| O=C(NCCCSc1ccccc1)c1ccc(=O)[nH]c1 | -9.17% |
| C=CCc1cc(Cl)ccc1OCCN1CC(C)OC(C)C1 (stereo unspecified) | -16% |
| Cn1c(-c2cccc([N+](=O)[O-])c2)cnc1NCc1ccc(C#N)cc1 | -3.32% |
| CC1(C)Cc2c(sc3c2c(N)nc(=S)n3Cc2ccccc2)CO1 | -10.9% |
| O=C(NCCC1=CCCCC1)c1cc(S(=O)(=O)N2CCOCC2)ccc1Cl | -3.59% |
| Cc1ccc(S(=O)(=O)Nc2cc(C(=O)N3CCC4(CC3)OCCO4)ccc2N2CCCCC2)cc1 | 3.06% |
| Cc1nc(SCC(=O)Nc2cc(Cl)ccc2[N+](=O)[O-])nc(C)c1C | 1.39% |
| O=C(CSc1nc2ccccc2[nH]1)N1CCN(C(=O)c2ccco2)CC1 | -8.53% |
| COc1ccc(CSC(=N)N)cc1[N+](=O)[O-] | -11.2% |
| CCOc1ccc(CSC(=N)N)cc1[N+](=O)[O-] | -0.03% |
| CCCOc1ccc(CCCN=C(N)N)cc1Cl | 22.8% |
| CCOc1ccc(CSC(=N)N)cc1Cl | 20.5% |
| CCCCOc1ccc(CSCCN)cc1Cl | 12% |
| CCOc1ccc(CN=C(N)N=C(N)N)cc1Cl | 20% |
| CCCCOc1ccc(CSC2=NCCN2)cc1[N+](=O)[O-] | 7.52% |
| CCCOc1ccc(CSC2=NCCN2)cc1[N+](=O)[O-] | 23.3% |
| Cc1cc(C(=O)Cn2nc(C(=O)O)c3ccccc3c2=O)c(C)n1-c1ccc(OC(F)F)cc1 | -17.2% |
